Experimental data published in PubChem BioAssay.
Active and inactive are the calls of the source.

Key:
[1] = E. coli DRC41 culture turbidity changes, primary screen, E. coli filamentation inducer project, strain DRC41, OD650, 48 h (AID 1152);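 note: E. coli MC1000 strain DRC41 lacking acrAB efflux pump and sulA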; conditions: E. coli DRC41 (acrAB sulA), higher = more signal, called active from +8 up or from −8 down
[2] = small-molecule binders of probe aLefty1, primary screen, biochemical, small-molecule microarray, 635/667 nm fluorescence (AID 1153); conditions: higher = more signal;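 note: score merges spot fluorescence with signal-to-noise ratio from the scanned slide images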
[3] = PSAC antagonists in infected red cells, primary screen, cell-based, P. falciparum Indochina, OD700, 1 h (AID 1154); conditions: P. falciparum Indochina infected RBC osmotic lysis, higher = more signal, called active from +8 up or from −8 down
[4] = PSAC antagonists in infected red cells, primary screen, cell-based, P. falciparum Indochina, OD700, 2 h (AID 1155);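 note: lysis reports solute entry through the parasite surface anion channel PSAC; channel blockers reduce lysis of infected cells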; conditions: P. falciparum Indochina infected erythrocytes, osmotic lysis OD700; higher = more signal, called active from +8 up or from −8 down
[5] = osmotic lysis modulators in infected erythrocytes, primary screen, PSAC antagonist project, cell-based, P. falciparum Indochina, OD700, 3 h (AID 1156); conditions: higher = more signal, called active from +8 up or from −8 down
[6] = PSAC antagonists in infected red cells, primary screen, cell-based, P. falciparum Indochina, OD700, 18 h (AID 1157); conditions: P. falciparum Indochina infected erythrocytes, osmotic lysis OD700, 18 h; higher = more signal, called active from +8 up or from −8 down
[7] = modulators of S6 phosphorylation in cells, primary screen, cell-based, A549, cytoblot, luminescence, serum-stimulated (AID 1158); conditions: A549 phospho-S6 cytoblot, 5 h, higher = more signal;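 note: serum-stimulated A549 lung adenocarcinoma cells; signal is phosphorylated S6 detected by cytoblot immunostaining with HRP secondary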
[8] = target: NADPH oxidase 2 (Homo sapiens) (UniProt P04839); assay: NOX2-dependent H2O2 signal modulators, primary screen, NOX inhibitor project, cell-based, HEK293-NOX2, PMA-stimulated, Amplex Red fluorescence (AID 1159); conditions: 45 min, higher = more signal, called active from +8 up or from −8 down; note: test concentration not given here
NADPH oxidase 2 (Homo sapiens), sequence (P04839 whole entry, looked up): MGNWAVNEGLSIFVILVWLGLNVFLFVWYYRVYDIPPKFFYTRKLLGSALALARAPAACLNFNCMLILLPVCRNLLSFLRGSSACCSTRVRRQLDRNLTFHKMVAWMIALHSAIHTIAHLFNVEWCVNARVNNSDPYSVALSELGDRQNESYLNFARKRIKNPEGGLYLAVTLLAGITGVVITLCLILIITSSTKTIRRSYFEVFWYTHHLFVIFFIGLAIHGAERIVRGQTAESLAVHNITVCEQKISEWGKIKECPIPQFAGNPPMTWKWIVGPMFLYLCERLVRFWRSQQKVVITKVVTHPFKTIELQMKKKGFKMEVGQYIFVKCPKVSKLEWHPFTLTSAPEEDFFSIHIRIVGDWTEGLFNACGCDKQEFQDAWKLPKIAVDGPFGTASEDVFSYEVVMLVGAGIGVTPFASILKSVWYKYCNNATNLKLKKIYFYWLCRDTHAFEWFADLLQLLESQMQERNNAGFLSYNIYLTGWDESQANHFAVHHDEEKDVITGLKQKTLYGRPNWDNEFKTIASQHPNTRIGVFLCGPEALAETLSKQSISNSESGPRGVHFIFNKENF

[9] = target: NADPH oxidase 4 (Homo sapiens) (UniProt Q9NPH5); assay: NOX4-dependent H2O2 signal modulators, primary screen, NOX inhibitor project, cell-based, HEK293-NOX4, tetracycline-induced, Amplex Red fluorescence (AID 1160); conditions: 45 min, higher = more signal, called active from +8 up or from −8 down
NADPH oxidase 4 (Homo sapiens), sequence (Q9NPH5 whole entry, looked up): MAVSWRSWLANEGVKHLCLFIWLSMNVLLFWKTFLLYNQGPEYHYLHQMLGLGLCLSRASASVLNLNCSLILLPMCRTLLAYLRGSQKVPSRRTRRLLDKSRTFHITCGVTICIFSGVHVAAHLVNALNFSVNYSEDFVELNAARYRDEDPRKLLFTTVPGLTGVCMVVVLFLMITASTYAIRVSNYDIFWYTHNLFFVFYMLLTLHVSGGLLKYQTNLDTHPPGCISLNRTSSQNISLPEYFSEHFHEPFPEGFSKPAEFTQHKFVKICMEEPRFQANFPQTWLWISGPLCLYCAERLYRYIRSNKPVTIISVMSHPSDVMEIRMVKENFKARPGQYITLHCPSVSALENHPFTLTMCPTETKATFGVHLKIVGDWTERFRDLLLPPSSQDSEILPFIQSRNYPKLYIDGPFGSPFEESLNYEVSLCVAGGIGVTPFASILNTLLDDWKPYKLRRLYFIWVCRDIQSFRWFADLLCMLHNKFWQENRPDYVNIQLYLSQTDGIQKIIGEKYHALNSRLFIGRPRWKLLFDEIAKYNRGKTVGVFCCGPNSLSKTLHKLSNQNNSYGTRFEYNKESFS

[10] = target: NADPH oxidase 5 (Homo sapiens) (UniProt Q96PH1); assay: NOX5-dependent H2O2 signal modulators, primary screen, NOX inhibitor project, cell-based, HEK293-NOX5, Amplex Red fluorescence (AID 1161); conditions: HEK293-NOX5, ionomycin, 45 min, higher = more signal
NADPH oxidase 5 (Homo sapiens), sequence (Q96PH1 whole entry, looked up): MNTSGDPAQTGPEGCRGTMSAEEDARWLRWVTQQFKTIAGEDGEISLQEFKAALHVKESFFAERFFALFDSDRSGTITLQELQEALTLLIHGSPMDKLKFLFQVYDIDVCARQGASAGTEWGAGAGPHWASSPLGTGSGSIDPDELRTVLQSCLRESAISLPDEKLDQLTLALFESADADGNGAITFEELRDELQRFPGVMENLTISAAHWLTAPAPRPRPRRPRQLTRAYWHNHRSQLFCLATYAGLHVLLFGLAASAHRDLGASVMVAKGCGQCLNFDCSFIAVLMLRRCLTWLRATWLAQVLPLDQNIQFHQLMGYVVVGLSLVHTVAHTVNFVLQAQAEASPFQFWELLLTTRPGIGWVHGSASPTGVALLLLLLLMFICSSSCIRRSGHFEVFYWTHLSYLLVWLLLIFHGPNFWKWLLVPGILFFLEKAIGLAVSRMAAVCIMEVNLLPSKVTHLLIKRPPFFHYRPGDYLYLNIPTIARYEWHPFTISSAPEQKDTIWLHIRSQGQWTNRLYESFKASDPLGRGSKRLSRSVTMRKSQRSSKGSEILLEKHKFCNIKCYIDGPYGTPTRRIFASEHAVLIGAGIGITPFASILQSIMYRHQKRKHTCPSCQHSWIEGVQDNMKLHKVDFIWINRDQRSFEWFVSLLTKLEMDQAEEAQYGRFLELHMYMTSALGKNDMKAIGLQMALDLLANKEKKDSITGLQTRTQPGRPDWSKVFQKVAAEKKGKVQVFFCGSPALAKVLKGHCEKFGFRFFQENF

| SMILES | z-score [1] | composite z-score [2] | z-score [3] | z-score [4] | z-score [5] | z-score [6] | z-score [7] | z-score [8] | z-score [9] | z-score [10] |
| --- | --- | --- | --- | --- | --- | --- | --- | --- | --- | --- |
| COc1ccc(C(O)C2C=CC3C(=O)N(C)C(=O)C3N2Nc2ccccc2)cc1OCc1ccccc1 (stereo not given) | -1.69 (inactive) | 0.0451 | 1.68 (inactive) | 1.36 (inactive) | 0.272 (inactive) | 1.1 (inactive) | -1.17 | -1.25 (inactive) | -4.36 (inactive) | -2.57 |
| Cc1ccc([C@H]2C(C(=O)O)=C[C@@H](C)N2S(=O)(=O)c2ccc(C)cc2)cc1 | -0.832 (inactive) | -0.149 | 1 (inactive) | 0.587 (inactive) | 0.018 (inactive) | 0.39 (inactive) | -0.848 | 0.534 (inactive) | 0.259 (inactive) | 0.101 |
| COCCOC(=O)N1C(=O)[C@@]2(c3cc(C#CC4=CCCCC4)ccc31)[C@H](C(=O)NC[C@H](O)c1ccccc1)[C@H]1C(=O)O[C@H](c3ccccc3)[C@H](c3ccccc3)N1[C@@H]2c1ccc(O)cc1 | 1.8 (inactive) | 0.265 | 0.602 (inactive) | 0.793 (inactive) | 0.0873 (inactive) | 0.554 (inactive) | -0.176 | 1.2 (inactive) | 0.349 (inactive) | 1.22 |
| COC(=O)[C@@]1(Cc2ccccc2)[C@H]2c3cc(C(=O)N4CCCC4)n(C)c3C[C@H]2CN1C(=O)c1ccccc1 | -0.308 (inactive) | 0.321 | 1.54 (inactive) | -0.0273 (inactive) | 0.835 (inactive) | 0.396 (inactive) | -0.0948 | -0.153 (inactive) | -0.653 (inactive) | -1.45 |
| COc1ccc([Si](C)(C)[C@@H]2[C@@H](CC(=O)N(CCO)Cc3ccccc3)O[C@]3(C(=O)N(C)c4ccccc43)[C@H]2C)cc1 | -0.733 (inactive) | 0.31 | 11.8 (active) | 2.07 (inactive) | -0.87 (inactive) | 0.57 (inactive) | 0.388 | 0.406 (inactive) | 0.965 (inactive) | -1.21 |
| CCOC(=O)[C@H]1C[C@H]2O[C@@]23C[C@H]1C(=O)N1CCCC1[C@@H]3O[Si](C)(C)C(C)(C)C (stereo not given in full) | -0.954 (inactive) | -0.0573 | 1.35 (inactive) | 0.23 (inactive) | 0.183 (inactive) | 0.158 (inactive) | -0.67 | 1.05 (inactive) | 0.302 (inactive) | -1.7 |
| COCC1=C2[C@@H](CCc3ccccc3)OB(O)C[C@@H]2[C@@H]2C(=O)N(Cc3ccccc3)C(=O)[C@@H]2C1 | -0.536 (inactive) | -0.0573 | 1.75 (inactive) | -0.0799 (inactive) | -0.558 (inactive) | 0.0831 (inactive) | 0.533 | -0.0858 (inactive) | 0.552 (inactive) | 0.974 |
| C=C[C@H](COC(C)=O)N(Cc1ccc(OC(C)=O)c(OC)c1)S(=O)(=O)c1ccc(Br)cc1 | 1.49 (inactive) | 0.19 | 3.23 (inactive) | -1.11 (inactive) | -0.827 (inactive) | -1.15 (inactive) | 2 | -4.68 (inactive) | -0.87 (inactive) | -1.95 |
| C=CC(COC(C)=O)NS(=O)(=O)c1ccc(Br)cc1 (stereo not given) | -1.32 (inactive) | 0.157 | 0.132 (inactive) | -0.168 (inactive) | -0.73 (inactive) | -0.064 (inactive) | 0.495 | -0.334 (inactive) | -0.0279 (inactive) | -0.377 |
| COC(=O)[C@@]1(Cc2ccc(OC)cc2)[C@H]2c3cc(C(=O)N4CCCC4)n(Cc4ccccn4)c3C[C@H]2CN1C(=O)c1ccccc1 | -0.824 (inactive) | 0.595 | 3.64 (inactive) | 0.537 (inactive) | 1.1 (inactive) | 0.814 (inactive) | -0.569 | 0.29 (inactive) | -1 (inactive) | -3.2 |
| COc1ccc(C#Cc2ccc3c(c2)[C@]2(C(=O)N3)[C@H](C(=O)NC[C@H](O)c3ccccc3)[C@H]3C(=O)O[C@H](c4ccccc4)[C@H](c4ccccc4)N3[C@@H]2c2ccccc2OCCO)cc1 | -0.13 (inactive) | 0.29 | 1.78 (inactive) | 1.95 (inactive) | -0.054 (inactive) | 1.41 (inactive) | -0.0009 | 1.53 (inactive) | 0.36 (inactive) | 0.24 |
| CCOC(=O)C1=C[C@@H](CC)N(S(=O)(=O)c2ccc(C)cc2)[C@H]1c1ccccc1 | -1.03 (inactive) | 0.271 | 1.83 (inactive) | 0.797 (inactive) | -0.187 (inactive) | 0.415 (inactive) | -0.388 | 0.0452 (inactive) | -0.606 (inactive) | -0.182 |
| N[C@@H](Cc1ccccc1)Cn1cc(-c2ccccc2)nn1 | -2.54 (inactive) | 0.271 | 5.12 (inactive) | 0.745 (inactive) | 0.0287 (inactive) | 0.53 (inactive) | -0.209 | 0.659 (inactive) | 0.45 (inactive) | 0.448 |
| Cc1ccccc1C(O)C1C=CC2C(=O)N(C)C(=O)C2N1Nc1ccccc1 (stereo not given) | -1.71 (inactive) | 0.274 | 1.15 (inactive) | 0.737 (inactive) | -0.0787 (inactive) | 1.1 (inactive) | -0.711 | -1.39 (inactive) | -4.19 (inactive) | -2.72 |
